Assay results reported in article PMC7862700, “An all-to-all approach to the identification of sequence-specific readers for epigenetic DNA modifications on cytosine”.

Key:
Experiment in all cases: DAPPL (digital affinity profiling via proximity ligation, sequencing); 10 mM Tris-HCl pH 7.5, 50 mM NaCl, 1 mM DTT, 4% glycerol, room temperature, 30 min; GST-TFs on glutathione beads, 16-mer random dsDNA library, 0.1% formaldehyde crosslink after washing; high values mean tight binding
Details in all cases: protein: recombinant; tags: N-terminal GST; dsDNA, one strand shown
FLI1 = target: T1, FLI1 (Homo sapiens, UniProt Q01543 1-452)
T1 sequence: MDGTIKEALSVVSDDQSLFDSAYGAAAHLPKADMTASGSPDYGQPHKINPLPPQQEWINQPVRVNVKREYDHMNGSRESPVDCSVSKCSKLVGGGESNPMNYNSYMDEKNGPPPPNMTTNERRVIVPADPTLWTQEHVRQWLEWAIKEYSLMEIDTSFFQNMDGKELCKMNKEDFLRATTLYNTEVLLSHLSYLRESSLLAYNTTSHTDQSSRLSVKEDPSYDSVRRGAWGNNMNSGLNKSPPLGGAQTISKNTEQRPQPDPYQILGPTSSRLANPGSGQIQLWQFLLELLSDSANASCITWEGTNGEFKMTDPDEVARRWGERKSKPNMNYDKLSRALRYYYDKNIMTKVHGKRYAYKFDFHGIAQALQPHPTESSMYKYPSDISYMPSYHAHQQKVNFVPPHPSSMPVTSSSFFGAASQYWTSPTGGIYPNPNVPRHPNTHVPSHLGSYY
Method in brief: (§1)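 Sequencing on an Illumina NextSeq500 followed washing, crosslinking with 0.1% formaldehyde, proximity ligation (BsaI/T4 ligase, 1 h, 37 °C) and PCR amplification of pools that had been incubated for 30 min at room temperature with 200 nmole of a random double-stranded 16-mer DNA library in Tris/NaCl/DTT/glycerol buffer. Each pool held DNA-barcoded human transcription factors, expressed in yeast as GST fusions and captured on glutathione beads, plus a tag-only sample. Binding signal is a hexamer's read frequency for a factor divided by its frequency in the tag-only sample.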

ELK1 = target: T2, ELK1 (Homo sapiens, UniProt P19419 1-428)
T2 sequence: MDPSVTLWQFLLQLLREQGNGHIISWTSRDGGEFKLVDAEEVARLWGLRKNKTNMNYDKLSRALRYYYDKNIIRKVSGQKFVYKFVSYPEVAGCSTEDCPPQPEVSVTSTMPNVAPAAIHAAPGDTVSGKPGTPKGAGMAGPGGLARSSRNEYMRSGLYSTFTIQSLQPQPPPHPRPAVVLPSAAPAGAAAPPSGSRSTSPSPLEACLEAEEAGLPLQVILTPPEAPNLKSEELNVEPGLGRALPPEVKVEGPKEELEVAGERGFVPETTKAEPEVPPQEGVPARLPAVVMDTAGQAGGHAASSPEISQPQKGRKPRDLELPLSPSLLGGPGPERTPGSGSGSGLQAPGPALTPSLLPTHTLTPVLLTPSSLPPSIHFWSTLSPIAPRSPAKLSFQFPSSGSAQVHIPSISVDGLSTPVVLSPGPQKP
Method in brief: as §1

GABPA = target: T3, GABPA (Homo sapiens, UniProt Q06546 1-454)
T3 sequence: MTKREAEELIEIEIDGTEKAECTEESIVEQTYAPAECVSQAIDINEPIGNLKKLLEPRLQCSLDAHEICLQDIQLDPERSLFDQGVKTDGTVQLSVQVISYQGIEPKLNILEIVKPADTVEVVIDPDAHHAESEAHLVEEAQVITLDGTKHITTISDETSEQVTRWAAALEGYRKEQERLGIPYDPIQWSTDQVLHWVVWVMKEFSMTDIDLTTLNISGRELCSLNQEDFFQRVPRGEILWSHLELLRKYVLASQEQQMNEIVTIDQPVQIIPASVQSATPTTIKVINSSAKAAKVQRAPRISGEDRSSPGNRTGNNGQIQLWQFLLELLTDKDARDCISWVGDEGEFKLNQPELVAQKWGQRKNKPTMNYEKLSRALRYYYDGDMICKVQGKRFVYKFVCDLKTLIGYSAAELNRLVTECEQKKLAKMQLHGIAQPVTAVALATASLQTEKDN
Method in brief: as §1

ERG = target: T4, ERG (Homo sapiens, UniProt P11308 1-479)
T4 sequence: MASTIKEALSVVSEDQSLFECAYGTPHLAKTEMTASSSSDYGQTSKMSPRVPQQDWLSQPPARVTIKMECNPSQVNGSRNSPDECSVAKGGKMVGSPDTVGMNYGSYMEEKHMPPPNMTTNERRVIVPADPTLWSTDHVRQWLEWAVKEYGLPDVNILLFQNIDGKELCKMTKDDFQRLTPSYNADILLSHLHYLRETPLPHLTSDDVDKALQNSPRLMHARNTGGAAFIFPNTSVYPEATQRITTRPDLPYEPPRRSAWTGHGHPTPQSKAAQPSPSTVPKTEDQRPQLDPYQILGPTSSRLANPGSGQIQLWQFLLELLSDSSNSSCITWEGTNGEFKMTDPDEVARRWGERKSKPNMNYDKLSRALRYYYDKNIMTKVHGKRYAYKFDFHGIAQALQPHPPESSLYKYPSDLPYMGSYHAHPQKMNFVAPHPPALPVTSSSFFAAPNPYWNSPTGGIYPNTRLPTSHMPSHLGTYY
Method in brief: as §1

ELF1 = ELF1 (Homo sapiens, UniProt P32519 1-619)
ELF1, sequence (P32519 whole entry): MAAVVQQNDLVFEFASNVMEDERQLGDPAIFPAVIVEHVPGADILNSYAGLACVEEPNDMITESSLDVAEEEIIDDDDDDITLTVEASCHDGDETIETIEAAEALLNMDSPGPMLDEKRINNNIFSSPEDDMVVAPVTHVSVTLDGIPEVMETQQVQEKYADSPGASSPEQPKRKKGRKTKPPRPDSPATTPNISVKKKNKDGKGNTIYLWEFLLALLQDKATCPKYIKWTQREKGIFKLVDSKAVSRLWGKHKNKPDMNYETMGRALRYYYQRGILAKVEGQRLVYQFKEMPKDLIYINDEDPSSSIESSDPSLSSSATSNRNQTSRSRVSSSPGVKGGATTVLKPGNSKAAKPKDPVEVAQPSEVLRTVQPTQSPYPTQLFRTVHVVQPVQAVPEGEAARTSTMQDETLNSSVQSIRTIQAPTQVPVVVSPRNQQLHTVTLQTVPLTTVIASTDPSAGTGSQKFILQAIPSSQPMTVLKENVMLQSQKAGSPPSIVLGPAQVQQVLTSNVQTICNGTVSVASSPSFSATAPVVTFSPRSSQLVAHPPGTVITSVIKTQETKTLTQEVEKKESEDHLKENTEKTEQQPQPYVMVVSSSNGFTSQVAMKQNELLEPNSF
Method in brief: as §1

EHF = target: T5, EHF (Homo sapiens, UniProt Q9NZC4 1-300)
T5 sequence: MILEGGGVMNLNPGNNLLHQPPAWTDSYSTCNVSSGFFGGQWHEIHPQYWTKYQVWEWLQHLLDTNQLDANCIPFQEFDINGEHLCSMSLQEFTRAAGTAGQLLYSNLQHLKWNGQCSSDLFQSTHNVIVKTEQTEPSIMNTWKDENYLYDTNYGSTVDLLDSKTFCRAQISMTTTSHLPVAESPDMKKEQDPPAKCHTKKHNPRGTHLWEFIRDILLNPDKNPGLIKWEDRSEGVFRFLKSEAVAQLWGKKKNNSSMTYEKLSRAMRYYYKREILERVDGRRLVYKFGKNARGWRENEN
Method in brief: as §1

SPI1 = SPI1 (Homo sapiens, UniProt P17947 1-270)
Method in brief: as §1

SPIB = SPIB (Homo sapiens, UniProt Q01892 1-262)
SPIB, sequence (Q01892 whole entry): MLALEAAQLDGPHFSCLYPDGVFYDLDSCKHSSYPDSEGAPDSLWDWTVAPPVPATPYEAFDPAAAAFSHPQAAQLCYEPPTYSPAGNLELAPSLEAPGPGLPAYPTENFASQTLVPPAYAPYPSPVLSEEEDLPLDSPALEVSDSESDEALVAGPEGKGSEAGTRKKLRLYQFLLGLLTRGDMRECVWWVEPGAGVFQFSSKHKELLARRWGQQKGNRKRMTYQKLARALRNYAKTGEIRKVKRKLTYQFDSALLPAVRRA
Method in brief: as §1

ELK3 = target: T6, ELK3 (Homo sapiens, UniProt P41970 1-407)
T6 sequence: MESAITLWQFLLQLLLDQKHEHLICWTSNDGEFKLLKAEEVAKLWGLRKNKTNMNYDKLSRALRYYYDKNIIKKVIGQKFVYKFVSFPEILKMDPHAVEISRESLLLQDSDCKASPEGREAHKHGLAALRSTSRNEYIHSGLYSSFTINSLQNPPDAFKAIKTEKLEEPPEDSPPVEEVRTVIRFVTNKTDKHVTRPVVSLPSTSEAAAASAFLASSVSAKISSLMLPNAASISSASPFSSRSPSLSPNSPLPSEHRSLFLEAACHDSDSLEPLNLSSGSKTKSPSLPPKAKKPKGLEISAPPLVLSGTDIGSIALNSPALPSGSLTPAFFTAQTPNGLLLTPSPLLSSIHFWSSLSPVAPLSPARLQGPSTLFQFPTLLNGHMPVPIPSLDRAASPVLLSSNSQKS
Method in brief: as §1

**Q.** Which results are given for ACTATC?
**A.** binding signal (FLI1): 1.15 fold enrichment (6-mer frequency, TF over GST control); binding signal (ELK1): 1.13 fold enrichment (6-mer frequency, TF over GST control); binding signal (GABPA): 1.17 fold enrichment (6-mer frequency, TF over GST control); binding signal (ERG): 1.11 fold enrichment (6-mer frequency, TF over GST control); binding signal (ELF1): 1.12 fold enrichment (6-mer frequency, TF over GST control); binding signal (EHF): 1.14 fold enrichment (6-mer frequency, TF over GST control); binding signal (SPI1): 1.21 fold enrichment (6-mer frequency, TF over GST control); binding signal (SPIB): 1.16 fold enrichment (6-mer frequency, TF over GST control); binding signal (ELK3): 1.07 fold enrichment (6-mer frequency, TF over GST control)
